Data published in the supplement of paper PMC13380429.

Tested on: Vero E6 infected with SARS-CoV-2
Experiment: inhibition of SARS-CoV-2 cytopathic effect; higher = more antiviral protection, active = above 15
Details: 48 h

Measured: inhibition of SARS-CoV-2 cytopathic effect

O=C(Cn1c(=O)sc2ccc(Cl)cc21)N1CCN(CCO)CC1 [tiaramide]
inactive: 1 nM -2.08% | 8.33 nM -1.84% | 100 nM -3.6% | 833.33 nM -1.93% | 10000 nM 2.14%

O=C(O)CCCCCCNC1c2ccccc2CCc2ccccc21 [amineptine]
inactive: 1 nM -0.8% | 8.33 nM -0.3% | 100 nM -1.15% | 833.33 nM -1.42% | 10000 nM -0.04%

CNC(=O)Nc1ccc(-c2nc(N3CC4CCC(C3)O4)c3cnn(C4CCC5(CC4)OCCO5)c3n2)cc1
inactive: 1 nM -1.21% | 8.33 nM 1.24% | 100 nM 0.34% | 833.33 nM -0.87% | 10000 nM 9.1%

CNC(=O)c1cccc2cc(Oc3ccnc4cc(OCC5(N)CC5)c(OC)cc34)ccc12 [lucitanib]
inactive: 1 nM 0.14% | 8.33 nM 2.44% | 100 nM 1.47% | 833.33 nM 2.09% | 10000 nM 2.58%

CN(CCOc1ccc(C[C@H](Nc2ccccc2C(=O)c2ccccc2)C(=O)O)cc1)c1ccccn1
inactive: 1 nM 2.1% | 8.33 nM 2.86% | 100 nM 0.52% | 833.33 nM 0.58% | 10000 nM -1.74%

CN(C)c1cc(CNCC(C)(C)C)c(O)c2c1C[C@H]1C[C@H]3[C@H](N(C)C)C(O)=C(C(N)=O)C(=O)[C@@]3(O)C(O)=C1C2=O [omadacycline]
inactive: 1 nM -0.66% | 8.33 nM 0.51% | 100 nM 1.58% | 833.33 nM -0.64% | 10000 nM -1.14%

CC1=C(/C=C/C(C)=C/C=C/C(C)=C/C(=O)O)C(C)(C)CCC1 [tretinoin]
inactive: 1 nM 1% | 8.33 nM -1.08% | 100 nM -0.09% | 833.33 nM 2.67% | 10000 nM 7.6%
